Several values for one entry are separate records, joined by “and”; a condition that tells them apart may be missing. Identical values can stand only once. Inconclusive results are not listed. Activity calls are given as the source filed them. The call rests on the fitted dose curve; in most records, active means well fitted curve in the direction sought with a large enough effect; inconclusive means small, poorly fitted or top-dose-only effect, or another doubt; inactive means no such curve, though single readings can be large; an effect the other way counts as inactive or inconclusive.
How the values were obtained:
[1] = BET inhibitor-based combinations targeting novel dependencies in MECOM-rearranged (r) AML: SET-2 cell line (AID 2202231); settings: SET-2 AML cells viability, CellTiter-Glo luminescence, 48 h; viability: stronger effect = lower value, concentration not given here; further: nearly all actives have a fitted effect of over 35% in size;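 on viability: plate controls were DMSO treated cells for no effect and wells without cells for full effect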
Summary of the method: (§1)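 Each compound was tested at eleven concentrations on cells seeded at 500/well. After two days' incubation, ATP-based luminescence reported viability; responses relative to DMSO and blank wells yielded AUC and cell-line-centred Z-AUC.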

[2] = BET inhibitor-based combinations targeting novel dependencies in MECOM-rearranged (r) AML: OCI-AML3 cell line (AID 2202232); settings: CellTiter-Glo luminescence, 48 h; Potency: OCI-AML3 viability; series mostly up to 46 µM; further: nearly all actives have a fitted effect of over 35% in size
Summary of the method: as §1

[3] = BET inhibitor-based combinations targeting novel dependencies in MECOM-rearranged (r) AML: MV-4-11 cell line (AID 2202233); settings: MV-4-11 AML viability, CellTiter-Glo luminescence, 48 h; series mostly up to 46 µM; further: nearly all actives have a fitted effect of over 45% in size
Summary of the method: (§2)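 First, 500 cells per well were seeded; next, drugs were pinned as 11-point doses; then plates sat 48 hr in the incubator; finally CellTiter-Glo was added and luminescence read, with AUC and Z-AUC computed.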

[4] = BET inhibitor-based combinations targeting novel dependencies in MECOM-rearranged (r) AML: HNT-34 cell line (AID 2202234); settings: HNT-34 AML viability, CellTiter-Glo luminescence, 48 h; series mostly up to 46 µM; further: nearly all actives have a fitted effect of over 35% in size
Summary of the method: as §2

[5] = BET inhibitor-based combinations targeting novel dependencies in MECOM-rearranged (r) AML: UCSD-AML1 cell line (AID 2202235); settings: UCSD-AML1 AML cells viability, CellTiter-Glo, 48 h; series mostly up to 46 µM; further: nearly all actives have a fitted effect of over 40% in size
Summary of the method: as §2

[6] = BET inhibitor-based combinations targeting novel dependencies in MECOM-rearranged (r) AML: AML-191 cell line (AID 2202236; further: nearly all actives have a fitted effect of over 35% in size); settings: AML-191 viability, CellTiter-Glo luminescence, 48 h; series mostly up to 46 µM
Summary of the method: as §1

[7] = BET inhibitor-based combinations targeting novel dependencies in MECOM-rearranged (r) AML: AML-194 cell line (AID 2202237; further: nearly all actives have a fitted effect of over 40% in size); settings: AML-194 (MECOM-r AML) viability, CellTiter-Glo, 48 h; series mostly up to 46 µM
Summary of the method: as §1
Potency means the concentration at half of the fitted maximal effect.

CC1(C(=O)O)CCC2(C)CCC3(C)C(=CC(=O)C4C5(C)CCC(OC6OC(C(=O)O)C(O)C(O)C6OC6OC(C(=O)O)C(O)C(O)C6O)C(C)(C)C5CCC43C)C2C1 (stereo not given)
inactive: viability [1] 124% | Potency [2] | Potency [3] | Potency [4] | Potency [5] | Potency [6] | Potency [7]

O=C(Nc1cc(Oc2cc(F)c(NC(=O)C3(C(=O)Nc4ccc(F)cc4)CC3)cc2F)ccn1)C1CC1
active: Potency [1] 11.8 µM | Potency [2] 11.8 µM | Potency [3] 0.235 µM | Potency [4] 7.42 µM | Potency [5] 14.8 µM | Potency [6] 16.6 µM | Potency [7] 14.8 µM

C=C[C@H]1CN2CCC1C[C@@H]2C(O)c1ccnc2ccc(OC)cc12 (stereo not given in full)
active: Potency [3] 18.6 µM
inactive: viability [1] 103% | Potency [2] | Potency [4] | Potency [5] | Potency [6] | Potency [7]

Cc1c[nH]c2nc(Nc3ccc(N4CCN(C)CC4)c(F)c3)nc(-c3cccc(CC#N)c3)c12
active: Potency [1] 2.63 µM | Potency [2] 2.95 µM | Potency [3] 0.0332 µM | Potency [4] 0.662 µM | Potency [5] 0.742 µM | Potency [6] 0.742 µM | Potency [7] 0.833 µM

CN(Cc1cnc2nc(N)nc(N)c2n1)c1ccc(C(=O)N[C@@H](CCC(=O)O)C(=O)O)cc1
active: Potency [1] 0.0372 µM | Potency [2] 0.0468 µM | Potency [3] 0.105 µM | Potency [5] 0.332 µM

N#Cc1c(N(CC(=O)O)CC(=O)O)sc(C(=O)O)c1CC(=O)O
inactive: viability [1] 117% | Potency [2] | Potency [3] | Potency [4] | Potency [6] | Potency [7]

C=C1CCC2[C@](C)(CO)C(O)CC[C@]2(C)C1C/C=C1/C(=O)OCC1O (stereo not given in full)
active: Potency [1] 14.8 µM | Potency [2] 7.42 µM | Potency [3] 3.32 µM | Potency [4] 5.9 µM | Potency [6] 7.42 µM | Potency [7] 9.34 µM

CCNCCc1ccc(CN(CC)c2cc(OC)ccc2[C@@H]2CCc3cc(O)ccc3C2)cc1
active: Potency [1] 9.34 µM | Potency [2] 6.61 µM | Potency [3] 5.9 µM | Potency [4] 8.33 µM | Potency [6] 7.42 µM | Potency [7] 8.33 µM

CO[C@@H]1[C@@H](O)[C@H](O)[C@@H](n2c3c(Cl)cccc3c3c4c(c5c6cccc(Cl)c6[nH]c5c32)C(=O)NC4=O)O[C@H]1CO
active: Potency [1] 1.32 µM | Potency [2] 1.32 µM | Potency [3] 0.934 µM | Potency [4] 0.59 µM | Potency [6] 2.35 µM | Potency [7] 1.32 µM

CC[C@@H]1[C@H](F)C(=O)N[C@@H]1COc1nccc2cc(C(N)=O)c(OC)cc12
active: Potency [1] 14.8 µM | Potency [2] 14.8 µM | Potency [3] 8.33 µM | Potency [4] 11.8 µM | Potency [6] 14.8 µM | Potency [7] 20.9 µM

NS(=O)(=O)c1ccc(S(=O)(=O)Nc2cccc3c(Cl)c[nH]c23)cc1
active: Potency [1] 14.8 µM | Potency [2] 2.95 µM | Potency [3] 0.59 µM | Potency [5] 2.35 µM

CC1(C)OCCn2c1nc1c(N3CCOCC3)nc(-c3cnc(N)nc3)nc12
active: Potency [1] 1.86 µM | Potency [2] 0.934 µM | Potency [3] 0.934 µM | Potency [5] 0.468 µM

O=C(NOCCO)c1ccc2cncn2c1Nc1ccc(I)cc1F
active: Potency [1] 18.6 µM | Potency [2] 0.0934 µM | Potency [3] 0.742 µM | Potency [4] 0.525 µM | Potency [7] 1.66 µM

N#C/C(=C1/Nc2ccccc2S1)c1ccnc(OCc2ccc(CN3CCOCC3)cc2)n1
active: Potency [1] 20.9 µM | Potency [2] 14.8 µM | Potency [3] 16.6 µM | Potency [4] 16.6 µM | Potency [7] 20.9 µM

O=S(=O)(Nc1ccc(-c2cccnc2)c2cccnc12)c1cccc(C(F)(F)F)c1
active: Potency [1] 10.5 µM | Potency [2] 7.42 µM | Potency [3] 7.42 µM | Potency [4] 4.17 µM | Potency [6] 5.9 µM | Potency [7] 7.42 µM

CN1CCN(c2ccc3nc(-c4cc(C(C)(C)C)c(OCCCC(=O)NCCCN=[N+]=[N-])c(C(C)(C)C)c4)[nH]c3c2)CC1
active: Potency [1] 10.5 µM | Potency [2] 10.5 µM | Potency [3] 7.42 µM | Potency [4] 9.34 µM | Potency [6] 9.34 µM | Potency [7] 8.33 µM

CC1c2cccc(O)c2C(O)=C2C(=O)C3(O)C(O)=C(C(N)=O)C(=O)C(N(C)C)C3C(O)C21 (stereo not given)
inactive: Potency [5]
active: Potency [1] 26.3 µM | Potency [2] 26.3 µM | Potency [3] 26.3 µM

COc1cc2c(NC3CCN(C)CC3)nc(N3CCCN(C)CC3)nc2cc1OCCCN(C)C
inactive: viability [1] 112% | Potency [2] | Potency [3] | Potency [4] | Potency [6] | Potency [7]

CN(CCOc1ccc(C[C@H](Nc2ccccc2C(=O)c2ccccc2)C(=O)O)cc1)c1ccccn1
inactive: viability [1] 94.3% and 95.3% | Potency [2] | Potency [3] | Potency [4] | Potency [6] | Potency [7]

CSc1ccc(C(=O)/C=C/c2cc(C)c(OC(C)(C)C(=O)O)c(C)c2)cc1
active: Potency [1] 34 µM | Potency [2] 30.3 µM | Potency [3] 6.05 µM
inactive: Potency [5]

CC[C@H]1OC(=O)[C@H](C)[C@@H](O[C@H]2C[C@@](C)(OC)[C@@H](O)[C@H](C)O2)[C@H](C)[C@@H](O[C@@H]2O[C@H](C)C[C@H](N(C)C)[C@H]2O)[C@](C)(O)C[C@@H](C)C(=O)[C@H](C)[C@@H](O)[C@]1(C)O
inactive: viability [1] 113% | Potency [2] | Potency [3] | Potency [4] | Potency [6] | Potency [7]

Cc1ccc(C(=O)OCc2ccc([C@@H](CN)C(=O)Nc3ccc4cnccc4c3)cc2)c(C)c1
active: Potency [1] 14.4 µM | Potency [2] 8.11 µM | Potency [3] 3.23 µM | Potency [4] 5.12 µM | Potency [6] 9.1 µM | Potency [7] 8.11 µM

CNc1ncc2cc(-c3cc(NC(=O)NCCC(C)(C)C)c(F)cc3C)c(C)nc2n1
active: Potency [1] 2.35 µM | Potency [2] 0.662 µM | Potency [3] 0.468 µM | Potency [5] 1.05 µM

NC(=O)c1nc(F)c[nH]c1=O
inactive: viability [1] 119% | Potency [2] | Potency [3] | Potency [4] | Potency [6] | Potency [7]

C=CC(=O)N1CCC(CNc2ncnc(N)c2-c2ccc(Oc3ccccc3)cc2)CC1
inactive: viability [1] 101% | Potency [5]
active: Potency [2] 16.6 µM | Potency [3] 13.2 µM

CC(C)C[C@H](NC(=O)[C@H](Cc1ccccc1)NC(=O)OCc1ccccc1)C(=O)C=O
inactive: viability [1] 114% | Potency [2] | Potency [3] | Potency [4] | Potency [7]
active: Potency [6] 26.3 µM

CC(=O)c1ccc2c(c1)c1cc(C(C)=O)ccc1n2CCNC(C)C
active: Potency [1] 1.18 µM | Potency [2] 1.05 µM | Potency [3] 0.525 µM | Potency [4] 1.32 µM | Potency [6] 0.833 µM | Potency [7] 1.32 µM

O=C(O)/C(S)=C/c1ccc(I)cc1
inactive: viability [1] 112% | Potency [2] | Potency [3] | Potency [4] | Potency [6] | Potency [7]

C[C@]1(C(=O)N(CCCC(=O)O)Cc2cccc(Cl)c2)CCN1C(=O)c1csc2ccccc12
inactive: viability [1] 108% | Potency [2] | Potency [3] | Potency [4] | Potency [6] | Potency [7]

C=CC(=O)Nc1cc2c(Nc3ccc(F)c(Cl)c3)ncnc2cc1C#CC(C)(C)N1CCN(C)CC1
active: Potency [1] 5.9 µM | Potency [2] 2.63 µM | Potency [3] 0.742 µM | Potency [4] 3.72 µM | Potency [7] 4.68 µM

Cc1ccc(NS(=O)(=O)c2cccc(C#N)c2)c2[nH]cc(C#N)c12
active: Potency [1] 14.8 µM | Potency [2] 1.18 µM | Potency [3] 0.296 µM | Potency [5] 0.833 µM

C/C(=N\NC(=O)c1cccc(S(=O)(=O)N2CCOCC2)c1)c1cc(Cl)ccc1O
active: Potency [1] 6.61 µM | Potency [2] 1.86 µM | Potency [3] 5.9 µM | Potency [4] 2.95 µM | Potency [6] 2.09 µM | Potency [7] 4.17 µM

COc1cc2c(Oc3ccc4[nH]c(C)cc4c3F)ccnc2cc1OCC1(N)CC1
active: Potency [1] 16.6 µM | Potency [2] 7.42 µM | Potency [3] 8.33 µM | Potency [4] 10.5 µM | Potency [7] 8.33 µM

CC(C)Cc1ccc([C@@H](C)C(=O)NS(C)(=O)=O)cc1
inactive: viability [1] 112% | Potency [2] | Potency [3] | Potency [4] | Potency [7]

C/C=C(/C)C(=O)O[C@H]1C(C)=CC23C(=O)C(C=C(CO)[C@@H](O)[C@]12O)[C@H]1[C@@H](C[C@H]3C)C1(C)C (stereo not given in full)
active: Potency [1] 7.42 µM | Potency [2] 0.0053 µM | Potency [3] 0.0525 µM | Potency [5] 0.0019 µM

N#CC(c1ccnc(NCCc2cccnc2)n1)c1nc2ccccc2s1 (stereo not given)
active: Potency [1] 18.6 µM | Potency [2] 18.6 µM | Potency [3] 6.61 µM | Potency [4] 14.8 µM | Potency [6] 16.6 µM | Potency [7] 18.6 µM

CC(C)C(=O)OCC(=O)[C@@]12O[C@H](C3CCCCC3)O[C@@H]1C[C@H]1[C@@H]3CCC4=CC(=O)C=C[C@]4(C)[C@H]3[C@@H](O)C[C@@]12C
active: Potency [2] 14.8 µM | Potency [3] 23.5 µM | Potency [4] 20.9 µM | Potency [7] 16.6 µM
inactive: viability [1] 102%

N#Cc1cc2cc(CN3CCC(Nc4ncnc5sc(CC(F)(F)F)cc45)CC3)c(O)cc2n1Cc1cn[nH]c1
active: Potency [1] 23.5 µM | Potency [2] 18.6 µM | Potency [3] 5.9 µM | Potency [4] 23.5 µM | Potency [7] 26.3 µM

O=C(CCc1ccc(O)cc1)c1c(O)cc(O)cc1O[C@@H]1O[C@H](CO)[C@@H](O)[C@H](O)[C@H]1O
inactive: viability [1] 76.1% | Potency [2] | Potency [3] | Potency [4] | Potency [6] | Potency [7]

C[C@@H]1COCCN1c1cc(-c2ccnn2C)c2ccnc(-c3ccn[nH]3)c2n1
active: Potency [1] 0.0833 µM | Potency [2] 0.0525 µM | Potency [3] 0.118 µM | Potency [4] 0.296 µM | Potency [6] 0.296 µM | Potency [7] 0.332 µM

Nc1nc(Nc2ccc3c(c2)CC[C@@H](N2CCCC2)CC3)nn1-c1cc2c(nn1)-c1ccccc1CCC2
active: Potency [1] 23.5 µM | Potency [2] 18.6 µM | Potency [3] 2.63 µM | Potency [4] 7.42 µM | Potency [6] 18.6 µM | Potency [7] 20.9 µM

— PubChem BioAssay (NCATS)
